# From the supplement of paper PMC6522484
# ± gives the standard deviation of the averaged measurements.
# How the values were obtained:
# DLD1 [1] = assay: cell viability (CellTiter-Glo) relative to plate median (fraction of plate median); higher = more viable cells; conditions: 5 µM; treatment time 24 h; reporter: 7TFP
# Outline: (§1)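 Library compounds were added at a final concentration of 5 µM for 24 h to colorectal cancer cells stably transduced with a lentiviral TCF/Wnt firefly luciferase reporter. Reported values are firefly luciferase or CellTiterGlo luminescence, normalised per well to the plate median. Each value averages two independent replicates.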
# HCT116 = assay: as above; conditions: 5 µM; treatment time 24 h; reporter: TCF4/Wnt
# Outline: as §1
# SW480 [2] = assay: as above; conditions: 5 µM; treatment time 24 h; reporter: 7TFP
# Outline: as §1
# DLD1 [3] = assay: TCF/Wnt firefly luciferase reporter signal relative to plate median (fraction of plate median); higher = higher Wnt reporter signal; conditions: 5 µM; treatment time 24 h; reporter: 7TFP
# Outline: as §1
# SW480 [4] = assay: as above; conditions: 5 µM; treatment time 24 h; reporter: 7TFP
# Outline: as §1
compound,measurement,setting,value
CCCCCCCCCCCC[C@@H](C(=O)O)[C@H](C)C(=O)O,cell viability,DLD1 [1],1.005 ± 0.0071
same,cell viability,HCT116,1.08 ± 0.25
same,cell viability,SW480 [2],1 ± 0.028
same,TCF/Wnt firefly luciferase reporter signal,DLD1 [3],0.944 ± 0.11
same,TCF/Wnt firefly luciferase reporter signal,SW480 [4],1.03
COc1cc2occ(-c3ccccc3)c(=O)c2c(OC)c1C,cell viability,DLD1 [1],0.982 ± 0.015
same,cell viability,HCT116,1 ± 0.025
same,cell viability,SW480 [2],0.958 ± 0.021
same,TCF/Wnt firefly luciferase reporter signal,DLD1 [3],1.15 ± 0.16
same,TCF/Wnt firefly luciferase reporter signal,SW480 [4],1.12 ± 0.05
C=C1C2=CC(=O)O[C@@H](c3ccoc3)[C@]2(C)CC[C@@H]1[C@@]1(C)C=CC(=O)C(C)(C)[C@@H]1CC(=O)OC,cell viability,DLD1 [1],1.14 ± 0.071
same,cell viability,HCT116,1.2 ± 0.092
same,cell viability,SW480 [2],1.12 ± 0.05
same,TCF/Wnt firefly luciferase reporter signal,DLD1 [3],1.01 ± 0.1
same,TCF/Wnt firefly luciferase reporter signal,SW480 [4],0.987 ± 0.033
C=CCCCCCCCCCCCc1ccco1,cell viability,DLD1 [1],0.98 ± 0.085
same,cell viability,HCT116,1 ± 0.069
same,cell viability,SW480 [2],1.01 ± 0.035
same,TCF/Wnt firefly luciferase reporter signal,DLD1 [3],0.854 ± 0.0099
same,TCF/Wnt firefly luciferase reporter signal,SW480 [4],0.957 ± 0.028
O=C(/C=C/c1ccc(O)c(O)c1)O[C@H](Cc1ccc(O)c(O)c1)C(=O)O,cell viability,DLD1 [1],1.04 ± 0.014
same,cell viability,HCT116,0.947 ± 0.09
same,cell viability,SW480 [2],0.998 ± 0.031
same,TCF/Wnt firefly luciferase reporter signal,DLD1 [3],0.854 ± 0.015
same,TCF/Wnt firefly luciferase reporter signal,SW480 [4],0.934 ± 0.054
CN(C)CCc1c[nH]c2ccc(C[C@H]3COC(=O)N3)cc12,cell viability,DLD1 [1],0.931 ± 0.059
same,cell viability,HCT116,1.08 ± 0.078
same,cell viability,SW480 [2],1.04 ± 0.014
same,TCF/Wnt firefly luciferase reporter signal,DLD1 [3],1.03 ± 0.021
same,TCF/Wnt firefly luciferase reporter signal,SW480 [4],0.95 ± 0.069
CCOC(=O)c1ncn2c1CN(C)C(=O)c1cc(F)ccc1-2,cell viability,DLD1 [1],0.944 ± 0.045
same,cell viability,HCT116,1.03
same,cell viability,SW480 [2],0.952 ± 0.025
same,TCF/Wnt firefly luciferase reporter signal,DLD1 [3],0.996 ± 0.02
same,TCF/Wnt firefly luciferase reporter signal,SW480 [4],0.993 ± 0.0099
NCCC(=O)c1ccccc1N,cell viability,DLD1 [1],1.03 ± 0.052
same,cell viability,HCT116,1.08 ± 0.057
same,cell viability,SW480 [2],0.987 ± 0.0085
same,TCF/Wnt firefly luciferase reporter signal,DLD1 [3],0.981 ± 0.042
same,TCF/Wnt firefly luciferase reporter signal,SW480 [4],0.838 ± 0.016
CC[C@@H]1C(=O)N(C)c2cnc(Nc3ccc(C(=O)N[C@H]4CC[C@H](N5CCN(CC6CC6)CC5)CC4)cc3OC)nc2N1C(C)C [Volasertib],cell viability,DLD1 [1],1 ± 0.036
same,cell viability,HCT116,0.666 ± 0.095
same,cell viability,SW480 [2],1.21 ± 0.078
same,TCF/Wnt firefly luciferase reporter signal,DLD1 [3],0.91 ± 0.17
same,TCF/Wnt firefly luciferase reporter signal,SW480 [4],1.06 ± 0.042
Oc1cc(O)c2c(c1)O[C@H](c1cc(O)c(O)c(O)c1)[C@H](O)C2,cell viability,DLD1 [1],0.94 ± 0.059
same,cell viability,HCT116,0.897 ± 0.19
same,cell viability,SW480 [2],0.973 ± 0.024
same,TCF/Wnt firefly luciferase reporter signal,DLD1 [3],0.925 ± 0.024
same,TCF/Wnt firefly luciferase reporter signal,SW480 [4],1.07
NC(=O)c1cccc(N)c1,cell viability,DLD1 [1],0.983 ± 0.039
same,cell viability,HCT116,1.01 ± 0.062
same,cell viability,SW480 [2],0.9685 ± 0.0035
same,TCF/Wnt firefly luciferase reporter signal,DLD1 [3],0.959 ± 0.13
same,TCF/Wnt firefly luciferase reporter signal,SW480 [4],0.853 ± 0.09
CO[C@H]1C[C@H](O[C@H]2[C@H](C)[C@@H](O[C@@H]3O[C@H](C)C[C@H](N(C)C)[C@H]3OC(C)=O)[C@@H](C)C[C@@]3(CO3)C(=O)[C@H](C)[C@@H](OC(C)=O)[C@@H](C)[C@@H](C)OC(=O)[C@@H]2C)O[C@@H](C)[C@@H]1OC(C)=O,cell viability,DLD1 [1],1.06
same,cell viability,HCT116,1.01 ± 0.19
same,cell viability,SW480 [2],0.956 ± 0.03
same,TCF/Wnt firefly luciferase reporter signal,DLD1 [3],1.03 ± 0.11
same,TCF/Wnt firefly luciferase reporter signal,SW480 [4],0.945 ± 0.12
C=CCSSSCC=C,cell viability,DLD1 [1],1.05 ± 0.09
same,cell viability,HCT116,1.09 ± 0.014
same,cell viability,SW480 [2],0.99 ± 0.042
same,TCF/Wnt firefly luciferase reporter signal,DLD1 [3],1.02 ± 0.073
same,TCF/Wnt firefly luciferase reporter signal,SW480 [4],0.874 ± 0.013
CC1(C)O[C@@H]2C[C@H]3[C@@H]4CCC5=CC(=O)C=C[C@]5(C)[C@@]4(F)[C@@H](O)C[C@]3(C)[C@]2(C(=O)CO)O1,cell viability,DLD1 [1],0.955 ± 0.027
same,cell viability,HCT116,0.965 ± 0.024
same,cell viability,SW480 [2],1.03 ± 0.042
same,TCF/Wnt firefly luciferase reporter signal,DLD1 [3],1.09 ± 0.021
same,TCF/Wnt firefly luciferase reporter signal,SW480 [4],0.951 ± 0.051
CCCCC(=O)N(Cc1ccc(-c2ccccc2-c2nnn[nH]2)cc1)[C@H](C(=O)O)C(C)C,cell viability,DLD1 [1],0.908 ± 0.081
same,cell viability,HCT116,0.988 ± 0.17
same,cell viability,SW480 [2],1 ± 0.054
same,TCF/Wnt firefly luciferase reporter signal,DLD1 [3],0.985 ± 0.078
same,TCF/Wnt firefly luciferase reporter signal,SW480 [4],0.919 ± 0.09
Nc1nc(=O)c2c([nH]1)NCC(CNc1ccc(C(=O)N[C@@H](CCC(=O)O)C(=O)O)cc1)N2C=O (stereo not given in full),cell viability,DLD1 [1],1 ± 0.085
same,cell viability,HCT116,1.03
same,cell viability,SW480 [2],1.01 ± 0.019
same,TCF/Wnt firefly luciferase reporter signal,DLD1 [3],1.02 ± 0.12
same,TCF/Wnt firefly luciferase reporter signal,SW480 [4],1.01 ± 0.028
CC(=O)N[C@@H](Cc1c[nH]c2ccccc12)C(N)=O,cell viability,DLD1 [1],1.07 ± 0.11
same,cell viability,HCT116,0.831 ± 0.1
same,cell viability,SW480 [2],1.07 ± 0.028
same,TCF/Wnt firefly luciferase reporter signal,DLD1 [3],1.04 ± 0.18
same,TCF/Wnt firefly luciferase reporter signal,SW480 [4],0.891 ± 0.061
Nc1cc(N2CCCCC2)nc(N)[n+]1[O-],cell viability,DLD1 [1],1.01 ± 0.047
same,cell viability,HCT116,0.972 ± 0.054
same,cell viability,SW480 [2],1 ± 0.04
same,TCF/Wnt firefly luciferase reporter signal,DLD1 [3],1.04 ± 0.11
same,TCF/Wnt firefly luciferase reporter signal,SW480 [4],0.943 ± 0.062
O=C(O)P(=O)(O)O,cell viability,DLD1 [1],1.06 ± 0.028
same,cell viability,HCT116,0.965 ± 0.05
same,cell viability,SW480 [2],1 ± 0.011
same,TCF/Wnt firefly luciferase reporter signal,DLD1 [3],0.834 ± 0.0092
same,TCF/Wnt firefly luciferase reporter signal,SW480 [4],0.944 ± 0.031
Cc1c(C)c2c(c(C)c1O)CCC(C)(CCCC(C)CCCC(C)CCCC(C)C)O2 (stereo not drawn) [alpha-TOCHOPHEROL],cell viability,DLD1 [1],0.963 ± 0.012
same,cell viability,HCT116,0.97 ± 0.085
same,cell viability,SW480 [2],1.01 ± 0.017
same,TCF/Wnt firefly luciferase reporter signal,DLD1 [3],1.07 ± 0.014
same,TCF/Wnt firefly luciferase reporter signal,SW480 [4],1.01 ± 0.16
CC1(C)CC[C@]2(C)CC[C@]3(C)C(=CC[C@@H]4[C@@]5(C)CC[C@H](O)C(C)(C)[C@@H]5CC[C@]43C)[C@@H]2C1 [beta-AMYRIN],cell viability,DLD1 [1],1.01 ± 0.073
same,cell viability,HCT116,0.962 ± 0.016
same,cell viability,SW480 [2],0.994 ± 0.093
same,TCF/Wnt firefly luciferase reporter signal,DLD1 [3],0.913 ± 0.016
same,TCF/Wnt firefly luciferase reporter signal,SW480 [4],0.9235 ± 0.0021
Nc1ccn([C@@H]2O[C@H](CO)[C@@H](O)[C@@H]2O)c(=O)n1,cell viability,DLD1 [1],0.987 ± 0.018
same,cell viability,HCT116,0.849 ± 0.092
same,cell viability,SW480 [2],1.1 ± 0.064
same,TCF/Wnt firefly luciferase reporter signal,DLD1 [3],1.08 ± 0.11
same,TCF/Wnt firefly luciferase reporter signal,SW480 [4],0.968 ± 0.14
C[C@H]1CC[C@@H](C(C)(C)O)CC2=C1CC[C@@H]2C,cell viability,DLD1 [1],0.964 ± 0.079
same,cell viability,HCT116,1.025 ± 0.0071
same,cell viability,SW480 [2],0.9715 ± 0.0078
same,TCF/Wnt firefly luciferase reporter signal,DLD1 [3],0.907 ± 0.11
same,TCF/Wnt firefly luciferase reporter signal,SW480 [4],0.86 ± 0.016
OC1(c2ccc(Cl)c(C(F)(F)F)c2)CCN(CCCC(c2ccc(F)cc2)c2ccc(F)cc2)CC1,cell viability,DLD1 [1],0.982 ± 0.14
same,cell viability,HCT116,1.08 ± 0.071
same,cell viability,SW480 [2],0.994 ± 0.023
same,TCF/Wnt firefly luciferase reporter signal,DLD1 [3],1.1 ± 0.21
same,TCF/Wnt firefly luciferase reporter signal,SW480 [4],0.931 ± 0.092
CC(C)(C)NCC(O)c1ccc(O)c(CO)c1 (stereo not given),cell viability,DLD1 [1],0.952 ± 0.096
same,cell viability,HCT116,1.07 ± 0.092
same,cell viability,SW480 [2],0.922 ± 0.0057
same,TCF/Wnt firefly luciferase reporter signal,DLD1 [3],1.06 ± 0.014
same,TCF/Wnt firefly luciferase reporter signal,SW480 [4],0.995 ± 0.14
O=C(O)c1cc(=O)c(O)c2c(O)c(O)c(O)cc2c1,cell viability,DLD1 [1],0.948 ± 0.066
same,cell viability,HCT116,0.82 ± 0.04
same,cell viability,SW480 [2],1 ± 0.05
same,TCF/Wnt firefly luciferase reporter signal,DLD1 [3],0.806 ± 0.25
same,TCF/Wnt firefly luciferase reporter signal,SW480 [4],0.993 ± 0.12
O=c1c(O)c(-c2ccc(O)c(O)c2)oc2c(O[C@@H]3O[C@H](CO)[C@@H](O)[C@H](O)[C@H]3O)c(O)cc(O)c12,cell viability,DLD1 [1],0.99 ± 0.057
same,cell viability,HCT116,0.905 ± 0.22
same,cell viability,SW480 [2],0.976 ± 0.033
same,TCF/Wnt firefly luciferase reporter signal,DLD1 [3],1.1 ± 0.078
same,TCF/Wnt firefly luciferase reporter signal,SW480 [4],0.997 ± 0.061
C[C@@H]1CC[C@@]2(OC1)O[C@H]1C[C@H]3[C@@H]4CC[C@@H]5C[C@@H](O)CC[C@]5(C)[C@H]4CC[C@]3(C)[C@H]1[C@@H]2C,cell viability,DLD1 [1],0.993 ± 0.038
same,cell viability,HCT116,1.09 ± 0.05
same,cell viability,SW480 [2],1.01 ± 0.05
same,TCF/Wnt firefly luciferase reporter signal,DLD1 [3],0.956 ± 0.09
same,TCF/Wnt firefly luciferase reporter signal,SW480 [4],1.04 ± 0.071
CCN(CC)CCOCCOC(=O)C1(c2ccccc2)CCCC1,cell viability,DLD1 [1],1.03 ± 0.13
same,cell viability,HCT116,0.887 ± 0.1
same,cell viability,SW480 [2],0.916 ± 0.013
same,TCF/Wnt firefly luciferase reporter signal,DLD1 [3],1.12 ± 0.16
same,TCF/Wnt firefly luciferase reporter signal,SW480 [4],1.04 ± 0.028
CN1CCC(OC(c2ccccc2)c2ccccc2)CC1,cell viability,DLD1 [1],0.969 ± 0.044
same,cell viability,HCT116,1.02 ± 0.014
same,cell viability,SW480 [2],0.979 ± 0.024
same,TCF/Wnt firefly luciferase reporter signal,DLD1 [3],1.12 ± 0.13
same,TCF/Wnt firefly luciferase reporter signal,SW480 [4],1.16 ± 0.092
